Screening results as filed in PubChem.
DAX1 inh-1 – blocks DAX1 repression of SF-1 activated StAR promoter; HEK293T StAR-luciferase reporter, SF-1/DAX-1 repression relief; inhibition, % at 6.8 µM; 1.1% of 370,000 active;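 active means inhibition above the mean over all tested compounds plus 3 SD, cut at about 3.6% in these data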;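 further: higher inhibition means more luminescence from relief of DAX-1 repression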
hgDAF12 agonist – agonists of H. glycines DAF-12 nuclear receptor. activation, % at 6.8 µM. HEK293 GAL4-hgDAF12 UAS-luciferase reporter, agonist luminescence; normalized to butyrate control. 1.8% of 370,000 active. AID 687014;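 active means activation above a cutoff set at the mean of all screened compounds plus 3 SD, cut at about 10% in these data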
ssDAF12 agonist – activates DAF-12 receptor from parasite S. stercoralis. AID 652126. HEK293 ssDAF-12/GRIP1 lit1-tk-luc reporter, luminescence; % of 3 µM dafachronic acid response. activation, % at 6.8 µM. 1% of 370,000 active;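 active means activation above the mean over all tested compounds plus 3 SD, cut at about 0.9% in these data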
hcDAF12 agonist – H. contortus DAF-12 activation, primary screen | HEK293 hcDAF-12 lit1-tk-luc reporter, luminescence; 0% DMSO, 100% Δ7-dafachronic acid | activation, % at 6.8 µM | 1.4% of 370,000 active | AID 652067;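 active means activation above the mean of all tested compounds plus 3 SD, cut at about 5.5% in these data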
DAX1 inh-2 – inhibitors of human orphan nuclear receptor DAX1 (NR0B1); inhibition, % at 6.75 µM; P51843; 0.99% of 340,000 active; AID 504766; HEK293 Gal4-DAX1 luciferase reporter, luminescence;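 active means inhibition above the mean over all tested compounds plus 3 SD, cut at about 4.2% in these data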;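 further: inhibition shows as a rise in luminescence from relieved DAX1 repression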
Target sequence (P51843 207-470 limits assumed): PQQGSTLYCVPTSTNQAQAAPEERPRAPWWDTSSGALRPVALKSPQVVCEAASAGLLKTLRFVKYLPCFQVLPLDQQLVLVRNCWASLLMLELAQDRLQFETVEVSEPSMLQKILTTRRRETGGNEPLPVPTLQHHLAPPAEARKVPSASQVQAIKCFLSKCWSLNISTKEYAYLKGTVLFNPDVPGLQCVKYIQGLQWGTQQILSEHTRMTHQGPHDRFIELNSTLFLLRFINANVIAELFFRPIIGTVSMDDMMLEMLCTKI
Each line names hits and unclear results; the compound was inactive in the other large screens. In the library only some 4.1% were active in any assay of this set; here they are far more common.

CC(=O)N1c2ccccc2Oc2cc3ccccc3cc21	hcDAF12 agonist 5.7
O=C(CCn1c(=S)oc2ccccc21)Nc1cccc(O)c1	none
COc1cccc(-c2ccc3c(N)c(C(=O)NC4CC4)sc3n2)c1	hgDAF12 agonist 10.5, DAX1 inh-2 4.7
COc1cccc(C(=O)Cn2c(NCCO)nc3ccccc32)c1	none
O=C(Nc1nc2ccsc2c(=O)s1)c1ccc(F)cc1Cl	DAX1 inh-2 7.8
COC(=O)c1ccc(S(=O)(=O)N2CCC(NC(=O)COc3ccc(F)cc3)CC2)cc1	none (no result: DAX1 inh-2)
COCCN1Cc2cccc(C(=O)Nc3ccc(S(=O)(=O)N4CCCCCC4)cc3)c2C1=O	ssDAF12 agonist 1.5
O=C(Nc1ccccc1)OC1CC2CC1C1CCCC21 (stereo unspecified)	hgDAF12 agonist 12.3
c1ccc(N2CCN(Cc3ccc4c(c3)OCO4)CC2)nc1	none (no result: DAX1 inh-2)
NC(N)=NC(=O)c1nc(Cl)c(N2CCCCCC2)nc1N	hgDAF12 agonist 12.5
Cc1ccc(-c2nc3ccccc3n2C)o1	DAX1 inh-1 3.8, hgDAF12 agonist 11.3
COc1ccc(C(=O)C=Cc2cccs2)c(O)c1	hgDAF12 agonist 11
Cc1ccc(S(=O)(=O)N(CC(=O)NC2CCC(C)CC2)c2cc(C)cc(C)c2)cc1 (stereo unspecified)	none (no result: DAX1 inh-2)
O=[N+]([O-])c1cccnc1NCc1cccs1	none
Cc1ccnc(NC(=O)CCCNC(=O)c2ccc(Cl)cc2)c1	DAX1 inh-1 4.0
CNc1nc(-c2c[nH]c3ccccc23)cs1	none
Cc1cc(NC(=O)c2ccccc2Cl)ccc1NC(=O)c1ccccc1Cl	none
O=C(CSc1nnc(SCc2ccc(Cl)cc2)s1)N/N=C/c1c[nH]c2ccccc12	hcDAF12 agonist 5.6
N#CC1CCN(C(=O)c2ccc3c(Cl)c4c(nc3c2)CCCC4)CC1	DAX1 inh-1 4.4
CN=C1S/C(=C/c2cn(CC(=O)OC)c3ccccc23)C(=O)N1C	ssDAF12 agonist 1.7
O=C(Nc1ncc(Cc2ccccc2)s1)C1COc2ccccc2O1 (stereo unspecified)	DAX1 inh-1 4.2, hgDAF12 agonist 10.8
CCOC(=O)[C@]12CCCC=C1N(Cc1ccc(OC)cc1)C(=O)[C@@H]2CC(=O)NCCC(C)C	none (no result: DAX1 inh-2)
CCCCNc1c(-c2ccc(SC3CCCCC3)cc2)nc2ccccn12	DAX1 inh-1 4.0, hgDAF12 agonist 12, DAX1 inh-2 5.1
O=C(CSc1ccccc1)NC1CCCCCCC1	none
C=CCN1C(=O)[C@@H](CC(=O)NCc2ccc(C)o2)[C@]2(C(=O)OCC)CCCCC/C=C/12	none (no result: DAX1 inh-2)
COc1ccc(/C=N/NC(=S)Nc2cccc(C(=O)O)c2)cc1OC	none
Cc1ccc(N/N=C(\C#N)C(=N)N2CCOCC2)cc1	hgDAF12 agonist 13.0, DAX1 inh-2 5.2
COCC(=O)N[C@@H]1C[C@@H]2O[C@H](CO)CC[C@@H]2O[C@@H]1CCc1ccc(-c2ccccc2)cc1	none (no result: DAX1 inh-2)
CC(C)C1=NN(C(=O)c2ccccc2)C(O)(C(C)(C)C)C1 (stereo unspecified)	hgDAF12 agonist 12
CC(C)(C)c1ccc(C(=O)NC2CCN(Cc3ccccc3)CC2)cc1	none
O=C(O)c1cccc(NC(=O)c2ccc(COc3ccc(Cl)cc3)cc2)c1	none
COc1ccc(-c2coc3cc(OC)cc(O)c3c2=O)cc1	DAX1 inh-2 5.0
COC(=O)[C@]12CCCCC=C1N(Cc1ccc(OC)cc1)C(=O)[C@@H]2CC(=O)NCc1cccc(C(F)(F)F)c1	none (no result: DAX1 inh-2)
Cc1cccn2c(=O)c3cc(C(=O)N4CCCCC4)sc3nc12	ssDAF12 agonist 1.5
CCCCCc1ccc(-c2nnc(N)s2)cc1	none
CCOc1ccc(N(CC(=O)Nc2c(C)cc(C)cc2C)C2=NC3CS(=O)(=O)CC3S2)cc1 (stereo unspecified)	none (no result: DAX1 inh-2)
COc1ccc(NC(=O)N2CCCCC2c2cccnc2)cc1 (stereo unspecified)	hgDAF12 agonist 11, hcDAF12 agonist 5.6
O=S1(=O)N[C@H](Cc2ccccc2)COc2cccc(N3CCCCC3)c21	none (no result: DAX1 inh-2)
COC(=O)c1ccc(CC(=O)c2nc3ccccc3s2)cc1	ssDAF12 agonist 1.0
O=C(O[C@H]1CC[C@@]23CCCN2C(=O)CCC[C@H]3C1)N1CCCC1	none (no result: DAX1 inh-1, DAX1 inh-2)
O=C(NC(=S)Nc1ccc(Oc2ccc(Cl)cc2)cc1)c1ccccc1	none
CCOC(=O)[C@]12CCCCC/C=C\1N(Cc1ccc(OC)cc1)C(=O)[C@H]2CC(=O)NCc1cccc(C(F)(F)F)c1	none (no result: DAX1 inh-2)
O=C(CCN1C(=O)C2C3CCC(C3)C2C1=O)Nc1ccccc1C(F)(F)F (stereo unspecified)	ssDAF12 agonist 6.0
O=C(CSc1nc2ccccc2[nH]1)N/N=C/c1ccncc1	none (no result: DAX1 inh-2)
COc1cc(/C=N/Nc2ccccn2)ccc1OCC(C)C	hgDAF12 agonist 11
COc1ccccc1NC(=O)COC(=O)CCc1ccc(S(=O)(=O)N2CCOCC2)cc1	none
COc1cc(C=NN=c2sc3ccccc3n2C)ccc1OCCO	hgDAF12 agonist 12.2 (no result: DAX1 inh-2)
Cc1ccc2[nH]c(C(=O)O)c(NC(=O)[C@@H]3C[C@@H]3c3ccccc3)c2c1	ssDAF12 agonist 2.5
CN1CCCCC(NC(=O)c2ccc(C#N)cc2)C1=O (stereo unspecified)	none (no result: DAX1 inh-2)
COc1cccc(NC(=O)c2cccc(Cl)c2)c1	hgDAF12 agonist 12.1
O=C(Nc1ccc(F)c(Cl)c1)c1ccc2c(c1)OCO2	hgDAF12 agonist 10.7, hcDAF12 agonist 6.2
COc1ccccc1C(=O)Nc1ccccc1SC(=O)c1ccccc1OC	DAX1 inh-2 4.3
CCOC(=O)c1ccc2c(c1)nc(SC/C(O)=C(\C#N)c1nc3ccccc3[nH]1)n2CC	ssDAF12 agonist 1.6
Cc1cc(C)c(NC(=O)CSc2nnc(CN3CCOCC3)n2C)c(C)c1	none
CCCCn1cnc2cc(C)c(C)cc21	none
CCC1CCC/C1=N\NC(=O)c1ccccc1C (stereo unspecified)	DAX1 inh-2 5.3
O=C(c1ccc(-c2cc(Cl)ccc2Cl)o1)N1CCOCC1	none
CCN1CCN(c2ccc(NC(=O)c3cccc(F)c3)cc2Cl)CC1	hgDAF12 agonist 12.7
COc1ccc(OC)c(-c2nnc(SCC(=O)N3CCCC3)o2)c1	DAX1 inh-2 4.9
COC(=O)C(Cc1c[nH]c2ccccc12)NC(=O)c1cccc(S(=O)(=O)N2CCCCC2)c1 (stereo unspecified)	none
Cc1cc(S(=O)(=O)NC2CC(C)(C)NC(C)(C)C2)c(Cl)cc1Cl	none
C[C@@H]1OCN(C)[C@H]2C[C@H]3c4[nH]c5cccc(-c6cccc(F)c6)c5c4CCN3C(=O)[C@@H]12	none (no result: DAX1 inh-2)
COc1cccc(/C=C/C(=O)c2ccc[nH]2)c1	ssDAF12 agonist 1.2
C[C@H]1CN([C@@H](C)CO)C(=O)CCCn2cc(nn2)CO[C@@H]1CN(C)S(=O)(=O)c1ccc(F)cc1	none (no result: DAX1 inh-2)
C/C(CC(C)C)=N/Nc1ccc([N+](=O)[O-])cc1[N+](=O)[O-]	none
O=C(CNS(=O)(=O)c1ccc(Br)cc1Cl)OCC(=O)N1CCCC1=O	none
COc1ccc(Nc2cc(C)c3ccccc3n2)cc1	hgDAF12 agonist 11
